PubChem BioAssay AID1159580 (chemical genetic matrix, 2015)
Values joined by “and” are separate entries in the source; they are usually repeats but may differ in a detail not shown here. Identical values can stand only once. Screen size: about 5,500 compounds; about 2,000 (36%) were called active. About 18% were inconclusive and are not listed. No stated cut-off is given here; in the data, active means normalized growth mostly below about 0.91 (no sharp cut-off); inconclusive means no clear call, values can overlap the other calls; inactive means mostly above about 0.92. Some of the results follow.

Assay: chemical genetic growth profiling, strain panel (AID 1159580);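 further: tested at 20 µM; growth read once vehicle control cultures reached saturation at 30 °C; 1 = growth at the plate median or of vehicle wells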
Conditions: S. cerevisiae deletion strains, growth OD
[1] = locus YDR150W, strain NUM1, stronger effect = lower value
[2] = locus YMR307W, strain GAS1, stronger effect = lower value
[3] = locus YNL322C, strain KRE1, stronger effect = lower value

Measured: normalized growth

CC12CCC3C(=CCc4cc(O)ccc43)C1CCC2=O (stereo not drawn)
active: locus YDR137W, strain rgp1, stronger effect = lower value 0.614 | locus YDR162C, strain NBP2, stronger effect = lower value 0.515 | locus YLR039C, strain RIC1, stronger effect = lower value 0.397 | locus YLR262C, strain YPT6 (second series), stronger effect = lower value 0.598 | locus YLR262C, strain YPT6, stronger effect = lower value 0.377 | locus YLR342W, strain FKS1 (second series), stronger effect = lower value 0.76 | locus YNL307C, strain MCK1, stronger effect = lower value 0.826 | locus YNR052C, strain pop2, stronger effect = lower value 0.901 | locus YOR184W, strain ser1, stronger effect = lower value 0.81 | locus YPR163C, strain tif3, stronger effect = lower value 0.875
inactive: locus YAL021C, strain ccr4, stronger effect = lower value 0.932 | locus YAL026C, strain drs2, stronger effect = lower value 0.992 | locus YAL030W, strain snc1, stronger effect = lower value 0.998 | locus YBL061C, strain skt5, stronger effect = lower value 0.971 | locus YBR009C, strain hhf1, stronger effect = lower value 0.972 | locus YBR021W, strain FUR4, stronger effect = lower value 0.913 | locus YBR023C, strain chs3, stronger effect = lower value 0.974 | locus YBR171W, strain sec66, stronger effect = lower value 0.986 | locus YBR229C, strain ROT2, stronger effect = lower value 0.989 | locus YBR231C, strain swc5, stronger effect = lower value 0.978 | locus YBR279W, strain paf1, stronger effect = lower value 0.964 | locus YCL011C, strain gbp2, stronger effect = lower value 0.98 | locus YCL016C, strain dcc1, stronger effect = lower value 0.99 | locus YCL029C, strain bik1, stronger effect = lower value 0.995 | locus YCL061C, strain MRC1, stronger effect = lower value 0.965 | locus YCL069W, strain vba3, stronger effect = lower value 0.964 | locus YCR088W, strain abp1, stronger effect = lower value 0.981 | locus YDL005C, strain med2, stronger effect = lower value 0.959 | locus YDL035C, strain GPR1, stronger effect = lower value 0.898 | locus YDL040C, strain nat1, stronger effect = lower value 0.995 | locus YDL074C, strain BRE1, stronger effect = lower value 0.882 | locus YDL101C, strain DUN1, stronger effect = lower value 0.975 | locus YDL185W, strain tfp1, stronger effect = lower value 1.01 | locus YDL192W, strain arf1, stronger effect = lower value 0.956 | locus YDR001C, strain nth1, stronger effect = lower value 0.976 | locus YDR069C, strain doa4, stronger effect = lower value 0.966 | locus YDR101C, strain arx1, stronger effect = lower value 1.01 | [1] 0.991 | locus YDR159W, strain sac3, stronger effect = lower value 0.978 | locus YDR195W, strain ref2 1.12 | locus YDR297W, strain sur2, stronger effect = lower value 0.983 | locus YDR318W, strain mcm21, stronger effect = lower value 0.962 | locus YDR334W, strain swr1, stronger effect = lower value 0.936 | locus YDR335W, strain msn5, stronger effect = lower value 0.925 | locus YDR388W, stronger effect = lower value 0.983 | locus YDR392W, strain spt3, stronger effect = lower value 0.937 | locus YDR502C, strain sam2, stronger effect = lower value 0.961 | locus YEL003W, strain gim4, stronger effect = lower value 0.945 | locus YEL037C, strain rad23, stronger effect = lower value 0.99 | locus YEL061C, strain CIN8 (second series), stronger effect = lower value 0.957 | locus YEL061C, strain CIN8, stronger effect = lower value 0.967 | locus YER015W, strain faa2, stronger effect = lower value 0.938 | locus YER016W, strain bim1, stronger effect = lower value 0.976 | locus YER110C, stronger effect = lower value 0.993 | locus YER111C, strain swi4, stronger effect = lower value 0.989 | locus YER155C, strain BEM2 (second series), stronger effect = lower value 0.987 | locus YER155C, strain BEM2, stronger effect = lower value 0.994 | locus YER167W, strain BCK2, stronger effect = lower value 0.988 | locus YFR010W, strain ubp6, stronger effect = lower value 0.964 | locus YGL078C, strain dbp3, stronger effect = lower value 1 | locus YGL086W, strain mad1, stronger effect = lower value 0.949 | locus YGL167C, strain pmr1, stronger effect = lower value 0.96 | locus YGL173C, strain kem1, stronger effect = lower value 0.959 | locus YGL227W, strain vid30, stronger effect = lower value 0.989 | locus YGL240W, strain doc1, stronger effect = lower value 0.946 | locus YGL248W, strain PDE1, stronger effect = lower value 0.936 | locus YGL253W, strain hxk2, stronger effect = lower value 0.961 | locus YGR078C, strain PAC10, stronger effect = lower value 0.903 | locus YGR135W, strain pre9, stronger effect = lower value 0.952 | locus YGR229C, strain SMI1, stronger effect = lower value 0.964 | locus YGR252W, strain gcn5, stronger effect = lower value 0.882 | locus YHR013C, strain ard1, stronger effect = lower value 0.994 | locus YHR027C, strain rpn1, stronger effect = lower value 0.976 | locus YHR030C, strain SLT2, stronger effect = lower value 0.981 and 1.03 | locus YHR079C, strain IRE1 (second series), stronger effect = lower value 1.01 | locus YHR079C, strain IRE1, stronger effect = lower value 1.03 | locus YHR094C, strain hxt1, stronger effect = lower value 1.01 | locus YHR129C, strain ARP1, stronger effect = lower value 0.968 | locus YHR142W, strain chs7, stronger effect = lower value 0.929 | locus YHR200W, strain rpn10, stronger effect = lower value 1 | locus YIL066C, strain RNR3, stronger effect = lower value 0.881 | locus YIL073C, strain SPO22, stronger effect = lower value 0.897 | locus YIL125W, strain kgd1, stronger effect = lower value 0.994 | locus YIR030C, strain dcg1, stronger effect = lower value 0.993 | locus YJL092W, strain hpr5, stronger effect = lower value 0.993 | locus YJL095W, strain BCK1 (second series), stronger effect = lower value 0.982 | locus YJL095W, strain BCK1, stronger effect = lower value 0.819 and 1.04 | locus YJL115W, strain asf1, stronger effect = lower value 0.97 | locus YJL129C, strain trk1, stronger effect = lower value 0.965 | locus YJL134W, strain LCB3, stronger effect = lower value 0.988 | locus YJL154C, strain vps35, stronger effect = lower value 0.983 | locus YJL164C, strain tpk1, stronger effect = lower value 0.964 | locus YJL166W, strain qcr8, stronger effect = lower value 0.952 | locus YJL168C, strain set2, stronger effect = lower value 0.994 | locus YJL187C, strain SWE1 (second series), stronger effect = lower value 0.928 | locus YJR043C, strain POL32, stronger effect = lower value 0.933 | locus YJR066W, strain TOR1, stronger effect = lower value 0.99 | locus YKL009W, strain mrt4, stronger effect = lower value 0.948 | locus YKL068W, stronger effect = lower value 0.995 | locus YKL085W, strain MDH1 (second series), stronger effect = lower value 0.98 | locus YKL085W, strain MDH1, stronger effect = lower value 0.98 | locus YKL160W, strain elf1, stronger effect = lower value 0.942 | locus YKL190W, strain CNB1, stronger effect = lower value 0.977 | locus YKR001C, strain vps1, stronger effect = lower value 0.908 | locus YKR091W, strain srl3, stronger effect = lower value 0.98 | locus YLL001W, strain dnm1, stronger effect = lower value 0.94 | locus YLL026W, stronger effect = lower value 0.988 | locus YLL041C, strain sdh2, stronger effect = lower value 0.974 | locus YLR027C, strain aat2, stronger effect = lower value 0.968 | locus YLR058C, strain SHM2, stronger effect = lower value 0.958 | locus YLR102C, strain apc9, stronger effect = lower value 1.02 | locus YLR113W, strain HOG1, stronger effect = lower value 1.07 | locus YLR221C, strain rsa3, stronger effect = lower value 0.956 | locus YLR258W, strain gsy2, stronger effect = lower value 0.968 | locus YLR268W, strain sec22, stronger effect = lower value 0.973 | locus YLR320W, strain mms22, stronger effect = lower value 0.94 | locus YLR330W, strain CHS5, stronger effect = lower value 0.979 | locus YLR342W, strain FKS1, stronger effect = lower value 0.914 | locus YLR357W, strain rsc2, stronger effect = lower value 1.02 | locus YLR370C, strain arc18, stronger effect = lower value 0.98 | locus YLR371W, strain rom2, stronger effect = lower value 0.986 | locus YLR384C, strain iki3, stronger effect = lower value 0.96 | locus YLR418C, strain cdc73, stronger effect = lower value 0.905 | locus YML016C, strain PPZ1, stronger effect = lower value 0.973 | locus YML032C, strain rad52, stronger effect = lower value 0.958 | locus YML120C, strain ndi1, stronger effect = lower value 0.971 | locus YML124C, strain tub3, stronger effect = lower value 0.995 | locus YMR058W, strain fet3, stronger effect = lower value 0.959 | locus YMR078C, strain ctf18, stronger effect = lower value 0.994 | locus YMR125W, strain sto1, stronger effect = lower value 0.988 | locus YMR129W, stronger effect = lower value 0.987 | locus YMR205C, strain PFK2, stronger effect = lower value 0.945 | locus YMR223W, strain ubp8, stronger effect = lower value 0.973 | locus YMR231W, strain pep5, stronger effect = lower value 0.969 | [2] 0.763 | locus YNL067W, strain RPL9B, stronger effect = lower value 0.935 | locus YNL071W, strain lat1, stronger effect = lower value 0.978 | locus YNL128W, strain TEP1, stronger effect = lower value 0.967 | locus YNL183C, strain NPR1, stronger effect = lower value 0.986 | locus YNL209W, strain ssb2, stronger effect = lower value 0.973 | locus YNL233W, strain BNI4, stronger effect = lower value 0.936 | locus YNL248C, strain rpa49, stronger effect = lower value 0.908 | locus YNL250W, strain rad50, stronger effect = lower value 0.992 | locus YNL271C, strain bni1, stronger effect = lower value 0.974 | locus YNL298W, strain CLA4, stronger effect = lower value 0.963 | locus YNL322C, strain KRE1 (second series), stronger effect = lower value 0.984 | [3] 0.988 | locus YNR049C, strain mso1, stronger effect = lower value 0.987 | locus YOL006C, strain TOP1, stronger effect = lower value 0.618 | locus YOL012C, strain htz1 1.37 | locus YOL147C, strain pex11, stronger effect = lower value 1 | locus YOR001W, strain rrp6, stronger effect = lower value 0.955 | locus YOR061W, strain CKA2, stronger effect = lower value 0.971 | locus YOR069W, strain VPS5, stronger effect = lower value 0.978 | locus YOR070C, strain gyp1, stronger effect = lower value 0.979 | locus YOR080W, strain dia2, stronger effect = lower value 0.963 | locus YOR083W, strain WHI5, stronger effect = lower value 0.934 | locus YOR106W, strain vam3, stronger effect = lower value 0.902 | locus YOR136W, strain idh2, stronger effect = lower value 1.01 | locus YOR144C, strain elg1, stronger effect = lower value 0.993 | locus YOR231W, strain MKK1, stronger effect = lower value 1.04 | locus YOR265W, strain rbl2, stronger effect = lower value 0.977 | locus YOR270C, strain vph1, stronger effect = lower value 0.852 | locus YOR290C, strain snf2, stronger effect = lower value 0.961 | locus YOR316C, strain cot1, stronger effect = lower value 0.987 | locus YPL051W, strain arl3, stronger effect = lower value 0.916 | locus YPL055C, strain LGE1, stronger effect = lower value 0.89 | locus YPL078C, strain atp4, stronger effect = lower value 0.908 | locus YPL106C, strain sse1, stronger effect = lower value 0.992 | locus YPL240C, strain hsp82, stronger effect = lower value 0.986 | locus YPL256C, strain CLN2, stronger effect = lower value 1.06 | locus YPR119W, strain clb2, stronger effect = lower value 1 | locus YPR141C, strain kar3, stronger effect = lower value 0.996 | locus YPR167C, strain met16, stronger effect = lower value 0.975 | strain wtn01, stronger effect = lower value 0.986

C[C@]12CC[C@@H]3c4ccc(O)cc4CC[C@H]3[C@@H]1CCC2=O
inactive: locus YAL040C, strain CLN3, stronger effect = lower value 0.996 | locus YCL061C, strain MRC1 (second series), stronger effect = lower value 1.01 | [1] 1 | locus YDR363W, strain ESC2, stronger effect = lower value 1 | locus YER002W, strain NOP16, stronger effect = lower value 0.995 | locus YMR263W, strain SAP30, stronger effect = lower value 1 | [2] 1 | locus YNL175C, strain NOP13, stronger effect = lower value 0.985 | locus YNL197C, strain WHI3, stronger effect = lower value 1 | locus YNL224C, strain SQS1, stronger effect = lower value 1 | [3] 0.987 | locus YOR083W, strain WHI5 (second series), stronger effect = lower value 0.905 | locus YPL241C, strain CIN2, stronger effect = lower value 1
